Phagocytosis inh – inhibitors of macrophage phagocytosis. J774A.1 macrophage IgG-bead phagocytosis, imaging. inhibition, % at 5 µM. hit rate 0.07% among 110,000. AID 1029;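 active means inhibition above the mean of the plate negative controls plus 5 SD, cut at about 13% in these data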;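 further: phagocytic index as fraction of beads internalized from green versus red external bead signal; plate controls were DMSO negative control for no effect and cytochalasin-D positive control for full effect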
Measles CPE – protection of cells from measles virus; Measles virus-infected cells, CPE protection, absorbance; protection (pct of control), % at 4 µM; hit rate 1.5% among 140,000; AID 841; in the data active means protection mostly above about 24%, no sharp cut-off; inactive means mostly below about 26%
SDO1 yeast rescue – sdo1-depleted yeast growth rescue; S. cerevisiae sdo1-depleted JHY4D growth rescue, OD600 30 h; active compounds read high; pdr5 snq2 efflux-pump mutant strain; AID 817; hit rate 0.21% among 140,000; z-score at 10 µM;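 active means z-score above 3 at both the 24 hr and the 30 hr optical density reads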;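 further: z-score against mean and SD of all compound wells on the same plate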
Numbers without * were called inactive; . = no result given; [ ] = another dose, or the depositor's remark. Rows were chosen to be rich in hits. Some 1.8% of all compounds tested hit in one or more screens of this group.

SMILES	Phagocytosis inh	Measles CPE	SDO1 yeast rescue
CCSc1nc(N)c2c3c(sc2n1)CN(C)CC3	-2	44*	0.48
CC(C)(C)CC(=O)Nc1nn[nH]n1	-7	9	2.3
CSCC[C@H](NC(=O)C(C)(C)Oc1ccc(Cl)cc1)c1nc2ccccc2[nH]1	-3	4	-1.3
Cn1cccc1Cc1nnc(SCC(=O)NC2CCCCC2)n1CCc1ccccc1	1	5	-0.62
COc1cc(S(=O)(=O)NC(C)C)ccc1Cl	-1	33*	0.5
COC(=O)CCC(=O)COc1ccccc1C#N	-2	41*	0.88
Cc1ccc(NC(=O)/C(C#N)=C/c2ccc(C)s2)c(C)c1	2	14	0.75
O=C(c1ccccc1)N1N=C(c2ccccc2)CC1c1ccccc1[N+](=O)[O-] (configuration not stated)	.	9	-0.54
Cc1ccc(CC(=O)Nc2ccc(F)c([N+](=O)[O-])c2)cc1	.	35*	-1.2
Cc1noc(C)c1C(=O)OCC(=O)Nc1ccccc1Oc1ccccc1	-2	17	-1.3
O=C(COC(=O)CCC(=O)c1cccs1)Nc1cc(S(=O)(=O)N2CCOCC2)ccc1Cl	0	18	-0.94
Cc1cc(C)nc(NC(=O)/C=C/c2cccs2)c1	-2	4	-0.91
COc1ccc(/C=N/NC(=O)COc2ccc(Cl)cc2Cl)cc1Cn1nc(C)cc1C	-11	3	0.3
CCCc1[nH]nc2c1C(c1ccc(OC)c(CSC3=NCCS3)c1)C(C#N)=C(N)O2 (configuration not stated)	1	28*	0.65
CN(C)c1ccc(CN(C(=O)C2COc3ccccc3O2)C2CCS(=O)(=O)C2)cc1 (configuration not stated)	0	1	-1.5
Clc1c(-c2nnc3n2CCCCC3)sc2ccccc12	0	3	-1.3
Cc1ccc2sc(NC(=O)CN3C(=O)c4ccccc4C3=O)nc2c1C	.	8	-0.93
COCC(=O)Nc1cccc(C(F)(F)F)c1	1	37*	1.1
C/C(Nc1ccc(F)cc1)=C(/C#N)C(N)=O	1	5	1.6
CN(C)C(=O)CCN1CCOCC1	-5	10	0.02
C=CCOc1ccc(C2OC34CCCCC3C(C#N)(C#N)C2(C#N)C(=N)O4)cc1 (configuration not stated)	1	3	0.33
Cc1nn(CCC#N)c2nc(C(F)(F)F)[nH]c(=O)c12	0	20	-0.88
CC1CCN(c2nc3ccc(C(=O)N4CCN(Cc5ccc6c(c5)OCO6)CC4)cc3s2)CC1	0	25	-2.3
Cc1ccc(CNC(=O)C2=NNC(=O)CC2)cc1	-1	4	0.69
O=c1cc(/N=C/c2coc3c(ccc4ccccc43)c2=O)[nH]c(=S)[nH]1	-5	14	0.09
SMILES	Phagocytosis inh	Measles CPE	SDO1 yeast rescue
Cc1ccc(NC(=O)COn2nnc3ccc(S(=O)(=O)N(C)C)cc32)cc1F	.	7	0.11
C=CCNC(=S)Nc1cc(Cl)ccc1OC	-11	16	0.29
CN(C)c1nc(OCCOC(=O)COc2ccc(Cl)cc2Cl)nc(N(C)C)n1	-1	12	-0.28
Cc1ccc(N/N=C(\C#N)C(=N)N2CCOCC2)cc1	-2	5	-0.34
CCCCN(C(=O)NC(=O)Nc1ccccc1OC)S(C)(=O)=O	.	28*	0.51
O=C(CCCC(=O)OCC(F)(F)C(F)F)Nc1ccc(NC(=O)CCCC(=O)OCC(F)(F)C(F)F)cc1	2	42*	-1
CCOC(=O)Cc1csc(NC(=O)CC)n1	0	7	-0.04
CCC(C)[C@H](NC(=O)Nc1ccc(S(N)(=O)=O)cc1)C(=O)O (some centres not stated)	-2	8	-0.83
COc1cccc(C(=O)Nc2ccc(F)c(F)c2F)c1	.	15	0.28
O=C(CCN1C(=O)c2ccccc2S1(=O)=O)Nc1nc2c(s1)CCCC2	0	24*	-0.62
CCOc1cc(CNC(C)C)c(Cl)cc1OCC(=O)NCCc1ccccc1	-1	0	-0.15
Cc1cc(C)n(CC(=O)N/N=C/c2cc([N+](=O)[O-])ccc2O)n1	-4	7	0.57
O=C(CCn1cnc2ccccc2c1=O)Nc1nc2c(s1)CCCC2	41*[artifact]	20	0.04
COCCNC(=O)CN(C(=O)Cn1nnc2ccccc21)c1ccc(C)c(F)c1	.	7	0.48
FC(F)(F)c1cnc(-c2cnc3c(-c4ccc(Cl)cc4)cnn3c2)c(Cl)c1	0	0	0.48
O=C(Nc1ccccc1C(=O)Nc1ccc2c(c1)OCO2)c1cccs1	0	18	-0.79
COc1nc(NCc2ccco2)nc(NC2CCCCC2)n1	.	27	-1.1
CCOC(=O)N1CCN(C(=O)CN(c2ccc(OCc3ccccc3)cc2)S(C)(=O)=O)CC1	1	28*	0.56
O=C1NCC(O)=C1C=NC12CC3CC(CC(C3)C1)C2	0	20	-0.06
CSCCC1NC(=O)N(CC(=O)Nc2cccc3ccccc23)C1=O (configuration not stated)	1	13	0.38
Cc1cc(C(=O)N/N=C/c2cccc([N+](=O)[O-])c2)c(C)o1	.	33*	-0.62
O=c1c2ccccc2c(C=Nc2cccc(S(=O)(=O)NCc3ccco3)c2)c(O)n1-c1ccc(Cl)cn1	-3	6	-0.67
CCOC(=O)c1ccc(-n2c(N)c(C(=O)NCc3ccco3)sc2=S)cc1	.	51*	0.96
O=C(NCCN1CCOCC1)c1cc(Cl)ccc1[N+](=O)[O-]	-7	32*	0.48
Cc1occc1C(=O)NC1CCCCCCC1	-2	28*	-0.47
SMILES	Phagocytosis inh	Measles CPE	SDO1 yeast rescue
O=C(Nc1ccccc1-c1ccccc1)c1cc(C(F)(F)F)cc(C(F)(F)F)c1	-10	13	0.25
O=C(O)CSc1c(-c2cccs2)[nH]c2ccccc12	-4	40*	0.86
O=S(=O)(/C=C/c1ccccc1)Oc1ccccc1	166*	9	-1.1
COc1ccc(-c2ccc(=O)n(Cc3cc(=O)n4ccccc4n3)n2)cc1	0	32*	0.08
COc1cc(/C=C/C(=O)NC(C)C)ccc1OCc1ccccc1	-3	88*	0.38
Cc1ccc(NC(=O)COC(=O)c2cc(Cl)ccc2[N+](=O)[O-])cc1	24*[artifact]	22	-0.52
O=C1Nc2ccccc2N(O)N1c1cc(-c2ccccc2Cl)no1	0	1	1
C=C(C)Cn1c(SCC)nc2ccccc2c1=O	0	28*	-1
CCSc1nc(N)nc(-c2cccs2)c1C#N	-1	26	-2.8
c1coc(-c2nc(-c3ccco3)c(-c3ccco3)nc2-c2ccco2)c1	-3	9	-1.6
CNC(=O)NC1CCCc2ccccc21 (configuration not stated)	-1	23*	0.93
COc1ccc(NC(=O)c2cccc(-n3c(C)ccc3C)c2)c(OC)c1	-6	18	-0.21
CCCNC(=O)[C@H](Cc1c[nH]c2ccccc12)NC(=O)c1ccccc1Cl	-5	32*	0.1
Cc1ccc(C)c(S(=O)(=O)N2CCN(C(=O)Cn3c(C(F)(F)F)nc4ccccc43)CC2)c1	-2	16	2
O=C(NC1CCCc2ccccc21)c1ccccc1 (configuration not stated)	4	5	0.31
COc1cccc(/C=N/N2CCN(C)CC2)c1	-11	2	0.66
